About 79,000 compounds went through this panel and 15% of them were active in at least one assay; those are over-represented in the sample as a whole. Activity calls are given as the source filed them. Cut-off read from the data, not from the text of the source: active = growth inhibition above about 70%; inactive = the rest.
Experiment: NCI Yeast Anticancer Drug Screen. Data for the wt2 strain (AID 169);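 note: 0% = growth of vehicle-treated yeast cultures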
Conditions: S. cerevisiae wt2 strain growth inhibition, hits give high values
Procedure: Growth inhibition of yeast strains with defined genetic alterations is measured as a screen for potential anti-cancer activity. Selected strains with alterations in DNA damage repair or cell cycle control were exposed to compounds and growth inhibition was measured relative to vehicle treated controls. The strain used in this assay is wt2

Measured: growth inhibition

CCOC(=O)c1cnc2cc(C(F)(F)F)ccc2c1N=[N+]=[N-]
inactive: at 1.2 µM 2% | at 3.7 µM 2% | at 11.0 µM 14% | at 33.0 µM 59%
active: at 100.0 µM 93%

CCN(CC)[P+](c1ccccc1O)(N(CC)CC)N(CC)CC
inactive: at 1.2 µM -25% | at 3.7 µM -13% | at 11.0 µM -19% | at 33.0 µM 7%
active: at 100.0 µM 77%

O=C(Cc1csc2[n+]1C(=O)/C(=C/c1ccc(Cl)cc1)S2)Nc1ccccc1
inactive: at 1.2 µM -3% | at 3.7 µM -3% | at 11.0 µM 7% | at 33.0 µM 60%
active: at 100.0 µM 82%

Cc1ccc(S(=O)(=O)NC(=O)NC2=NC(C)(C)N(c3ccc(Cl)c(Cl)c3)C(N)=N2)cc1
inactive: at 1.2 µM -3% | at 3.7 µM -4% | at 11.0 µM -3% | at 33.0 µM -4% | at 100.0 µM -3%

CCN(CC)CCC(=O)c1ccc(Oc2ccc(F)cc2)cc1
active: at 33.0 µM 71% | at 100.0 µM 80%
inactive: at 1.2 µM 17% | at 3.7 µM 21% | at 11.0 µM 41%

CCN(CC)CCN1C(=O)c2cccc3cc(OC)cc(c23)C1=O
inactive: at 1.2 µM -23% | at 3.7 µM -3% | at 11.0 µM -38% | at 33.0 µM -35% | at 100.0 µM 13%

CC(C)/C(Cl)=N\OC(=O)Nc1ccc(F)cc1
active: at 33.0 µM 86% | at 100.0 µM 99%
inactive: at 1.2 µM -1% | at 3.7 µM -2% | at 11.0 µM 3%

CC(=O)Cc1ccc[cH-]1.[Fe+2].c1cc[cH-]c1
inactive: at 1.2 µM 2% | at 3.7 µM 5% | at 11.0 µM 13% | at 33.0 µM 17% | at 100.0 µM 32%
